Rows were chosen to be rich in hits. Some 7.5% of all compounds tested hit in one or more screens of this group.
Rab9 promoter act: qHTS Assay for Rab9 Promoter Activators; AID 485297, 2010; Potency, µM (titrated, usually from 9.22 µM), without a hit: at the top dose activation, negative = inhibition, actives largely listed as activators; 320,000 tested, 2.8% active; Huh7 Rab9 promoter-luciferase reporter, luminescence, 24 h; further: % of control where 0% means no effect; nearly all actives have a fitted effect of over 60% in size
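Luciferase signal after 10 min detection reagent at ambient indicates Rab9 promoter upregulation; stably transfected Huh7 cells were treated 24 h with compound in DMSO at 37 °C, 5% CO2.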
FLuc counter: qHTS profiling assay for firefly luciferase inhibitor/activator using purifed enzyme and Km concentrations of substrates (counterscreen for miR-21 project); purified FLuc, Km substrates, luminescence inhibition; Potency, µM (titrated, usually from 57.5 µM), without a hit: top-dose activity change, negative = inhibition, actives largely listed as inhibitors; 360,000 tested, 6.9% active; AID 588342, 2011;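 further: plate controls were vehicle for no effect and reference inhibitor for full effect; nearly all actives have a fitted effect of over 55% in size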
Target sequence (P08659 whole entry, looked up): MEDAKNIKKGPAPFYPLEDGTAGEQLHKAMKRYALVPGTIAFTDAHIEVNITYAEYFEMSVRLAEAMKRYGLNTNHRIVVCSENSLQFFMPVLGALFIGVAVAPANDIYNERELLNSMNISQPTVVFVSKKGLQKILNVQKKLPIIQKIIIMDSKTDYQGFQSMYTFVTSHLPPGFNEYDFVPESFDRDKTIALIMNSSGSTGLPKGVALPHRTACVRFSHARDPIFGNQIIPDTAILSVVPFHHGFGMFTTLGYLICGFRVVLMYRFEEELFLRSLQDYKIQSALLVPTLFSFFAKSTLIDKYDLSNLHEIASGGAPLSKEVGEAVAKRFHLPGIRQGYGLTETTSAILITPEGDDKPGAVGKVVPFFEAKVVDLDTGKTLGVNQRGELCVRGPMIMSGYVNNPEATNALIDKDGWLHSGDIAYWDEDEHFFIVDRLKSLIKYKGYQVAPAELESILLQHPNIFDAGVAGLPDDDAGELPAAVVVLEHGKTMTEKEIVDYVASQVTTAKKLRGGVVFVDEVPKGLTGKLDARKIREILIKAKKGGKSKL
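Purified P. pyralis luciferase, 10 nM final, with Km-level 10 uM D-luciferin and 10 uM ATP in 50 mM Tris acetate pH 7.5, 10 mM Mg acetate, 0.01% Tween-20, 0.05% BSA; 6-point qHTS titration about 60 µM downward; luminescence read.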
SMN2 splice enh: qHTS Assay for Enhancers of SMN2 Splice Variant Expression. 210,000 tested, 2.8% active. AID 1458, 2008. Potency, µM (series often up to 46.1 µM), for inactives: top-dose activity change, positive = activation, usual class: activators. HEK293 SMN2-luciferase splicing reporter, luminescence, 30-36 h; further: % of control where 0% means no effect; nearly all actives have a fitted effect of over 55% in size
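HEK293 cells carry an SMN2 […]–luciferase reporter in which exon 7 inclusion puts luciferase in frame. Cells were plated 10-12 h before compound addition, then incubated 30-36 h at 37C. ONE-Glo luminescence was read; sodium butyrate at 4.5 mM final served as control.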
Luc counter: Counterscreen for Luciferase (Kinase-Glo TM) Inhibition; 200,000 tested, 0.28% active; Kinase-Glo luciferase, ATP luminescence, 8 min; Potency, µM (highest dose often 38.3 µM), inactives show top-dose activity change, negative = inhibition, most hits filed as inhibitors; further: on the % scale 0 is the no-effect control and ±100 the full control effect; nearly all actives have a fitted effect of over 60% in size
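Luminescence was the read-out, taken after 8-minute incubation at ambient temperature. Luciferase turned over luciferin with 10 uM ATP in imidazole pH 7.2 buffer containing KCl, MgCl2, Tween 20 and BSA.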
ELG1 genotoxic: qHTS screen for small molecules that induce genotoxicity in human embryonic kidney (HEK293T) cells expressing luciferase-tagged ELG1. Potency, µM (top dose mostly 46 µM), without a hit: top-dose activity change, positive = activation, most hits filed as activators. HEK293T ELG1-luciferase reporter, luminescence, 16 h. 330,000 tested, 1.3% active. AID 504466, 2011; further: % of control where 0% means no effect; nearly all actives have a fitted effect of over 60% in size
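16 hr compound incubation (37 °C, 5% CO2) of HEK293T cells carrying luciferase-tagged ELG1; luciferase then measured by ONE-Glo luminescence after 30 min at RT.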
NPC1 prom act: qHTS Assay for NPC1 Promoter Activators; Huh7 NPC1 promoter luciferase reporter, 24 h; Potency, µM (top dose mostly 9.22 µM), for inactives: top-dose activation, most hits filed as activators; 320,000 tested, 2.4% active; AID 485313, 2010; further: % of control where 0% means no effect; nearly all actives have a fitted effect of over 60% in size
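Luminescence read-out of NPC1 promoter-driven luciferase in stably transfected Huh7 cells; compounds delivered in DMSO and left 24 h at 37C, 5% CO2, qHTS titration format.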
The depositor's hits bear a star; ? = inconclusive; nt = no result given; [ ] = remark or other dose. The call rests on the fitted dose curve; in most records, active means well fitted curve in the direction sought with a large enough effect; inconclusive means small, poorly fitted or top-dose-only effect, or another doubt; inactive means no such curve, though single readings can be large; an effect the other way counts as inactive or inconclusive. Potency means the concentration at half of the fitted maximal effect.

SMILES	Rab9 promoter act	FLuc counter	SMN2 splice enh	Luc counter	ELG1 genotoxic	NPC1 prom act
CCOc1ccc(OCCCC(=O)Nc2cc(Cl)ccc2-n2cncn2)cc1	-2%	?	nt	nt	-7%	1%
COc1cc2c(cc1NC(=O)C(C)OC(=O)C1CC(=O)N(Cc3ccco3)C1)oc1ccccc12 (stereo not given)	?	?	24%	2%	21µM*	?
CCOC(=O)c1sc(NC(=O)c2cc(-c3ccccc3)nc3ccccc23)c(C#N)c1C	-25%	?	-52%	-1%	-5%	-7%
CC(=O)Nc1nonc1NC(=O)c1ccc(F)cc1	22%	-1%	18%	-3%	2%	0%
O=C(/C=C/c1cccs1)Nc1cccc(NC(=O)/C=C/c2cccs2)n1	?	1.9µM*	7.1µM*	-2%	-3%	?
CCc1ccc(C(=O)COC(=O)c2ccc(Cl)nc2)cc1	?	9.5µM*	23%	-4%	2%	17%
O=C(Nc1cccc(Br)c1)Nc1nc2c(s1)CCCCCC2	nt	11µM*	nt	nt	nt	nt
CCc1ccc(/C=C2\SC(N3CCCC3)=NC2=O)cc1	-5%	17µM*	-38%	-2%	3%	-1%
Cc1ccc2nc(-c3ccc(NC(=O)COCC(=O)O)cc3)sc2c1	?	1.2µM*	nt	nt	?	?
COc1ccc(-n2c(C)cc(C(=O)CN3C(=O)c4ccccc4C3=O)c2C)cc1	24%	15µM*	10%	3%	2%	14%
Cc1nc(NC(=O)C2CCCC2)sc1Cc1ccc2c(c1)OCO2	?	17µM*	?	0%	15%	16%
O=C(c1ccccc1)N1CCCCCC1	-4%	0%	-13%	3%	1%	0%
O=C(Nc1cccc2cccnc12)c1ccc2c(c1)OCCO2	?	12µM*	27%	-9%	?	11%
COc1ccccc1C1=NOC(CN2C(=O)c3ccccc3S2(=O)=O)C1 (stereo not given)	4µM*	8.5µM*	nt	nt	?	2.8µM*
CCOc1ccccc1C(=O)N(Cc1ccc(C)o1)C1CCS(=O)(=O)C1 (stereo not given)	-2%	0%	nt	nt	0%	-3%
Cc1cccc(NC(=O)CSc2nccn2Cc2ccco2)c1	2.8µM*	15µM*	nt	nt	?	3.2µM*
CC(=O)N(/N=C1\Sc2ccccc2C1=O)c1cccc(C)c1	14%	11µM*	5.6µM*	?	?	?
c1ccc(-c2ccc(-c3nc(-c4ccncc4)no3)cc2)cc1	0.14µM*	0.6µM*	?	-17%	1.6µM*	?
COc1ccc(-c2nc3c(-c4ccccc4)cnn3cc2C)cc1F	21%	-16%	nt	5%	7%	11%
CNc1cc([N+](=O)[O-])ccc1N/C=C/C(=O)c1ccc2c(c1)OCO2	10%	-5%	6%	-1%	0%	22%
Cn1c(CNC(=O)C(Cc2ccccc2)NC(=O)c2ccccc2F)cc(=O)n(C)c1=O (stereo not given)	0%	1%	nt	nt	-4%	2%
COc1ccc(/C=N/N2C(=O)C3C4C=CC(CC4)C3C2=O)c(OC)c1 (stereo not given)	3%	?	3%	-1%	7%	-9%
CCOC(=O)c1c(NC(=O)Nc2ccc(Cl)cc2)sc(C)c1C	-4%	5%	-5%	0%	5%	-5%
COc1cccc(C(=O)N(Cc2cccnc2)c2nc3c(OC)ccc(C)c3s2)c1OC	nt	-2%	nt	nt	nt	nt
CN(C)N=Nc1ccc(-c2cn(Cc3ccccc3)cn2)cc1	?	19µM*	nt	nt	?	2.8µM*
S=C(Nc1ccc(N2CCOCC2)cc1)Nc1ccc2nc(-c3ccco3)c(-c3ccco3)nc2c1	4%	15µM*	-12%	0%	-2%	1%
CCC(=O)C1=C(c2cccc([N+](=O)[O-])c2)N(C(=O)CC)n2c(nnc2C2CCCCC2)S1	nt	0%	nt	nt	nt	nt
COc1cccc(CN(C)C(=O)c2ccc3nccnc3c2)c1	-5%	4%	-8%	0%	-2%	0%
COc1ccccc1-c1nnc(Sc2nc([N+](=O)[O-])nn2C)o1	1%	0%	-68%	16%	-20%	-4%

Assay outcomes (PubChem)
